# Only a selection was taken, and the strongest signals are over-represented in it overall.
# B1: OrysaEULS2 (Oryza sativa) (protein)
# chain: MVYCRANPNYAMTARNGAVVLAPANPKDEYQHWIKDMRWSTSIKDEEGYPAFALVNKATGQAIKHSLGQSHPVRLVPYNPEVMDESVLWTESRDVGNGFRCIRMVNNIYLNFDAFHGDKYHGGVRDGTDIVLWKWCEGDNQRWKIQPYYILEQKLISEEDLNSAVDHHHHHH
# How the values were obtained:
# Experiment in all cases: glycan array binding signal (z-score within array); higher = stronger binding
# Details in all cases: glycan notation: IUPAC condensed, linker removed
# [1] = molecular target: Gal(b1-4)GlcNAc(b1-3)Gal(b1-4)GlcNAc(b1-2)Man(a1-3)[Gal(b1-4)GlcNAc(b1-3)Gal(b1-4)GlcNAc(b1-2)Man(a1-6)]Man(b1-4)GlcNAc(b1-4)[Fuc(a1-6)]GlcNAc
# Summary of the method: (§1)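 From the Consortium for Functional Glycomics database, 3228 arrays were curated, keeping only those whose protein sequence was available. Binding is given as a within-array Z-score averaged across arrays sharing a protein sequence and across linkers. Negative Z-scores can be read as non-binding.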
# [2] = molecular target: Gal(b1-4)GlcNAc(b1-3)Gal(b1-4)GlcNAc(b1-6)[Gal(b1-3)]GalNAc
# Summary of the method: as §1
# [3] = molecular target: GalNAc(b1-3)GlcNAc
# Summary of the method: as §1
# [4] = molecular target: GalNAc3S(b1-4)GlcNAc3S
# Summary of the method: as §1
# [5] = molecular target: GlcNAc(b1-2)Gal(b1-3)GalNAc
# Summary of the method: as §1
# [6] = molecular target: GlcNAc(b1-2)Man(a1-3)[GlcNAc(b1-2)Man(a1-6)]Man(b1-4)GlcNAc(b1-4)GlcNAc
# Summary of the method: as §1
# [7] = molecular target: GlcNAc(b1-2)[GlcNAc(b1-4)]Man(a1-3)[GlcNAc(b1-2)Man(a1-6)]Man(b1-4)GlcNAc(b1-4)GlcNAc
# Summary of the method: as §1
# [8] = molecular target: GlcNAc(b1-3)Gal(b1-4)GlcNAc
# Summary of the method: as §1
# [9] = molecular target: GlcNAc(b1-3)Gal(b1-4)GlcNAc(b1-3)Gal(b1-4)GlcNAc(b1-2)Man(a1-3)[GlcNAc(b1-3)Gal(b1-4)GlcNAc(b1-3)Gal(b1-4)GlcNAc(b1-2)Man(a1-6)]Man(b1-4)GlcNAc(b1-4)GlcNAc
# Summary of the method: as §1
# [10] = molecular target: GlcNAc(b1-3)Gal(b1-4)GlcNAc(b1-6)[GlcNAc(b1-3)Gal(b1-3)]GalNAc
# Summary of the method: as §1
# [11] = molecular target: Kdn(a2-3)Gal(b1-3)GalNAc
# Summary of the method: as §1
# [12] = molecular target: Kdn(a2-3)Gal(b1-3)GlcNAc
# Summary of the method: as §1
# [13] = molecular target: Man(a1-2)Man(a1-3)[Man(a1-6)]Man(a1-6)[Man(a1-2)Man(a1-3)]Man(b1-4)GlcNAc(b1-4)GlcNAc
# Summary of the method: as §1
# [14] = molecular target: Man(a1-2)Man(a1-6)[Man(a1-3)]Man(a1-6)[Man(a1-2)Man(a1-2)Man(a1-3)]Man(b1-4)GlcNAc(b1-4)GlcNAc
# Summary of the method: as §1
# [15] = molecular target: Man(a1-3)[Man(a1-6)]Man(a1-6)[Man(a1-2)Man(a1-3)]Man(b1-4)GlcNAc(b1-4)GlcNAc
# Summary of the method: as §1
# [16] = molecular target: Man(a1-3)[Man(a1-6)]Man(a1-6)[Man(a1-3)]Man(b1-4)GlcNAc(b1-4)GlcNAc
# Summary of the method: as §1
# [17] = molecular target: Man(a1-3)[Man(a1-6)]Man(b1-4)GlcNAc(b1-4)GlcNAc
# Summary of the method: as §1
# [18] = molecular target: Man(a1-3)[Man(a1-6)]Man(b1-4)GlcNAc(b1-4)[Fuc(a1-6)]GlcNAc
# Summary of the method: as §1
# [19] = molecular target: Neu5Ac(a2-3)Gal(b1-3)GlcNAc(b1-2)Man
# Summary of the method: as §1
# [20] = molecular target: Neu5Ac(a2-3)Gal(b1-3)GlcNAc(b1-3)GalNAc
# Summary of the method: as §1
# [21] = molecular target: Neu5Ac(a2-3)Gal(b1-3)GlcNAc(b1-4)Gal(b1-4)Glc
# Summary of the method: as §1
# [22] = molecular target: Neu5Ac(a2-3)Gal(b1-4)GlcNAc(b1-3)Gal
# Summary of the method: as §1
# [23] = molecular target: Neu5Ac(a2-3)Gal(b1-4)[Fuc(a1-3)]GlcNAc(b1-3)Gal
# Summary of the method: as §1
# [24] = molecular target: Neu5Ac(a2-3)Gal(b1-4)[Fuc(a1-3)]GlcNAc(b1-3)GalNAc
# Summary of the method: as §1
# [25] = molecular target: Neu5Ac(a2-3)[GalNAc(b1-4)]Gal(b1-4)GlcNAc
# Summary of the method: as §1
# [26] = molecular target: Neu5Ac(a2-6)Gal(b1-4)Glc
# Summary of the method: as §1
# [27] = molecular target: Neu5Ac(a2-6)Gal(b1-4)GlcNAc(b1-2)Man(a1-6)[Man(a1-3)]Man(b1-4)GlcNAc(b1-4)GlcNAc
# Summary of the method: as §1
# [28] = molecular target: Neu5Ac(a2-8)Neu5Ac(a2-3)Gal(b1-3)GalNAc(b1-4)[Neu5Ac(a2-3)]Gal(b1-4)Glc
# Summary of the method: as §1
binder,measurement,setting,value
B1,glycan array binding signal (z-score),[1],0.18
same,glycan array binding signal (z-score),[2],-0.172
same,glycan array binding signal (z-score),[3],-0.242
same,glycan array binding signal (z-score),[4],-0.189
same,glycan array binding signal (z-score),[5],-0.206
same,glycan array binding signal (z-score),[6],3.13
same,glycan array binding signal (z-score),[7],-0.179
same,glycan array binding signal (z-score),[8],-0.186
same,glycan array binding signal (z-score),[9],0.555
same,glycan array binding signal (z-score),[10],-0.224
same,glycan array binding signal (z-score),[11],-0.167
same,glycan array binding signal (z-score),[12],-0.204
same,glycan array binding signal (z-score),[13],1.35
same,glycan array binding signal (z-score),[14],1.51
same,glycan array binding signal (z-score),[15],4.8
same,glycan array binding signal (z-score),[16],4.45
same,glycan array binding signal (z-score),[17],12.5
same,glycan array binding signal (z-score),[18],1.44
same,glycan array binding signal (z-score),[19],-0.31
same,glycan array binding signal (z-score),[20],-0.195
same,glycan array binding signal (z-score),[21],-0.24
same,glycan array binding signal (z-score),[22],-0.196
same,glycan array binding signal (z-score),[23],-0.179
same,glycan array binding signal (z-score),[24],-0.145
same,glycan array binding signal (z-score),[25],-0.207
same,glycan array binding signal (z-score),[26],-0.21
same,glycan array binding signal (z-score),[27],3.61
same,glycan array binding signal (z-score),[28],-0.153

# Reference: the supplement of paper PMC8728848
